Laboratory results from PubChem BioAssay (NCATS).
Records with an inconclusive call do not appear. Activity calls are given as the source filed them. Calls follow the shape of the dose curve; as a rule, active = well fitted curve in the direction sought with a large enough effect; inconclusive = small, poorly fitted or top-dose-only effect, or another doubt; inactive = no such curve, though single readings can be large; an effect the other way counts as inactive or inconclusive. Where a SMILES comes first, the peptide text is derived from it. [ ]: non-standard residue; d: D form. ξ: configuration not given here. ξTyr(βOH) = NC(C(=O)O)C(O)c1ccc(O)cc1

Legend:
[1] = molecular target: Calcium and integrin-binding protein 1 (Homo sapiens) (UniProt Q99828); test: Primary qHTS for Identification of Calcium Integrin Binding Protein 1 (CIB1) Competitor (AID 1508620);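 also: GST tagged CIB1 binding a fluorescein labelled alphaIIb integrin peptide tracer; top concentration of the series differs between compounds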
In short: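 Fluorescence polarization competition: CIB1-GST (1 uM final) preincubated with compound 15 min at room temperature, then FITC-labeled alphaIIb peptide (100 nM final) added for another 15 min. Polarization read at Ex 480/Em 540.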

[2] = Primary qHTS for inhibitors of nuclear receptor binding SET domain protein 2 (NSD2) in an isogenic RCH-ACV NSD2 p.E1099K mutant (9B) (AID 1645876); also: nearly all actives have a fitted effect of over 70% in size
[3] = Primary qHTS for inhibitors of nuclear receptor binding SET domain protein 2 (NSD2) in an RCH-ACV wild type WT cells (2C) (AID 1645877); also: nearly all actives have a fitted effect of over 70% in size
% is scaled to controls: 0 for no effect and ±100 for the full control effect.

Calcium and integrin-binding protein 1 (Homo sapiens), sequence (Q99828 whole entry, looked up): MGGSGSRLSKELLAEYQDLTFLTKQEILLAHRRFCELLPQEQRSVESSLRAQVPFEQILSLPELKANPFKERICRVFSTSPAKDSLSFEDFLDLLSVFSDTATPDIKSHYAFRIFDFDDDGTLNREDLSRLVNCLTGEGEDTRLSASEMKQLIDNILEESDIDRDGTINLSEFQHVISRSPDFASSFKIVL

CC1=C(C(=O)OC2OC(COC3OC(CO)C(O)C(O)C3O)C(O)C(O)C2O)C(C)(C)CCC1 (centres undefined)
inactive: Potency [1] | Potency [2] | Potency [3]

CC(=O)OC[C@]12[C@@H](OC(=O)c3ccoc3)C[C@@H]3[C@@H](OC(C)=O)[C@]1(OC3(C)C)[C@@](C)(O)C[C@H](OC(=O)c1ccoc1)[C@@H]2OC(=O)c1ccoc1
inactive: Potency [1] | Potency [2] | Potency [3]

COC(=O)C1=CO[C@@H](O[C@@H]2O[C@H](CO)[C@@H](O)[C@H](O)[C@H]2O)[C@H]2[C@@H]1[C@H](O)[C@H](O)[C@]2(C)O
inactive: Potency [1] | Potency [2] | Potency [3]

O=C(NCC(=O)N1CCCC1)Nc1ccc2ccccc2c1
inactive: Potency [1] | Potency [2] | Potency [3]

C=C1CCC[C@]2(C)CC[C@@](O)(C(=C)C(=O)O)C[C@@H]12
inactive: Potency [1] | Potency [2] | Potency [3]

CC(C)C1NC(=O)CNC(=O)C2CCCN2C(=O)C(Cc2c[nH]c3ccccc23)NC(=O)CNC(=O)C(C(O)c2ccc(O)cc2)NC(=O)CNC1=O (centres undefined) (cyclo(G[ξTyr(βOH)]GWPGV); configuration not given here)
inactive: Potency [1] | Potency [2] | Potency [3]

COc1cc2c(c(OC)c1O)C(c1ccc(O)cc1)C1C(=O)OC3C(COC(=O)C1=C2)OC(CO)(OC1OC(COC(=O)/C=C/c2ccc(OC4OC(C)C(O)C(O)C4O)cc2)C(O)C(O)C1O)C3O (centres undefined)
inactive: Potency [1] | activity change, negative = viability loss [2] -11.1% [at 9.23 µM] | activity change, negative = cell killing [3] -15.9% [at 9.23 µM]

CC1(C)C(=O)CCC2(C)C1C(O)C=C1COC(=O)C12O (centres undefined)
inactive: Potency [1] | Potency [2] | Potency [3]

C[C@@H]1O[C@@H](O[C@H]2[C@H](OC(=O)[C@]34CCC(C)(C)C[C@H]3C3=CCC5[C@@]6(C)CC[C@H](O[C@@H]7O[C@H](CO[C@@H]8OC[C@H](O)[C@H](O)[C@H]8O[C@@H]8OC[C@@H](O)[C@H](O)[C@H]8O)[C@@H](O)[C@H](O)[C@H]7O)C(C)(C)C6CC[C@@]5(C)[C@]3(C)C[C@H]4O)O[C@H](CO)[C@@H](O)[C@@H]2O)[C@H](O[C@@H]2O[C@H](CO)[C@@H](O)[C@H](O)[C@H]2O)[C@H](O)[C@H]1O[C@@H]1OC[C@@H](O)[C@H](O[C@@H]2OC[C@@H](O)[C@H](O)[C@H]2O)[C@H]1O (some centres undefined)
inactive: activity change, negative = inhibition [1] 0.603% [at 12.4 µM] | activity change, negative = viability loss [2] 4.39% [at 4.96 µM] | activity change, negative = cell killing [3] 4.37% [at 4.96 µM]

C[C@@]1(O)[C@H](O)[C@@H](CO)O[C@H]1n1cnc2c(=O)[nH]c(N)nc21
inactive: Potency [1] | Potency [2] | Potency [3]

CC1=CC2=C(C)C(=O)C(C)(O)C(O)C2CO1 (centres undefined)
inactive: Potency [1] | Potency [2] | Potency [3]

COc1cc2c(c(O)c1OC/C=C(\C)CC/C=C(/C)CCC=C(C)C)CN(C(CCC(=O)O)C(=O)O)C2=O (centres undefined)
inactive: Potency [1] | Potency [2] | Potency [3]

CC1(C)CC[C@]2(C(=O)O[C@@H]3O[C@H](CO)[C@@H](O)[C@H](O)[C@H]3O)CC[C@]3(C)C(=CCC4[C@@]5(C)CC[C@H](O[C@@H]6O[C@H](C(=O)O)[C@@H](O[C@@H]7O[C@H](CO)[C@@H](O)[C@H](O)[C@H]7O)[C@H](O)[C@H]6O[C@@H]6O[C@H](CO)[C@@H](O)[C@H](O)[C@H]6O)C(C)(C)C5CC[C@]43C)C2C1 (some centres undefined)
inactive: Potency [1] | activity change, negative = viability loss [2] 4.56% [at 9.23 µM] | activity change, negative = cell killing [3] 4.58% [at 9.23 µM]

O=C(O)CCc1cccc(O)c1O[C@@H]1O[C@H](CO)[C@@H](O)[C@H](O)[C@H]1O
inactive: Potency [1] | Potency [2] | Potency [3]

O=C(OCC(O)CO[C@@H]1O[C@H](C(=O)O)[C@@H](O)[C@H](O)[C@H]1O)c1ccccc1 (some centres undefined)
inactive: Potency [1] | Potency [2] | Potency [3]

Cc1ncc([N+](=O)[O-])n1C[C@H](O)CN1CCOCC1
inactive: Potency [1] | Potency [2] | Potency [3]

C/C=C/C(=O)OC1/C=C/C(O)C(OC(C)=O)CCC(=O)OC1C (centres undefined)
inactive: Potency [1] | Potency [2] | Potency [3]

C[C@]1(O)CC[C@@H]2C(C(=O)O)=CO[C@@H](O[C@@H]3O[C@H](CO)[C@@H](O)[C@H](O)[C@H]3O)[C@@H]21
inactive: Potency [1] | Potency [2] | Potency [3]

CC1(C)C(=O)N2c3ccccc3C(O)(CC(C(=O)O)n3cnc4ccccc4c3=O)C2N1O (centres undefined)
inactive: Potency [1] | Potency [2] | Potency [3]

O=C(O)Cn1nnc(-c2ccc(CN(CCCCOc3ccc(CN4CCCC4)cc3)CCc3ccccc3)cc2)n1
inactive: Potency [1] | Potency [2] | Potency [3]

C/C=C/C=C/C(O)=C1/C(=O)[C@]2(C)C(=O)[C@@](C)(O)[C@H]1[C@H]([C@@]1(C)OC(=O)C(C)=C1O)[C@H]2C(=O)CC/C=C/C
inactive: Potency [1] | Potency [2] | Potency [3]

CC1CCC2C(C)(C)[C@H](O)CC[C@]2(C)C12Cc1c(O)cc3c(c1O2)CN(C(CCC(=O)O)C(=O)O)C3=O (some centres undefined)
inactive: Potency [1] | Potency [2] | Potency [3]

CC1(C)CC[C@]2(C(=O)O[C@@H]3O[C@H](CO)[C@@H](O)[C@H](O)[C@H]3O)CC[C@]3(C)C(=CCC4[C@@]5(C)CC[C@H](O[C@H]6O[C@H](CO)[C@@H](O)[C@H](O[C@@H]7O[C@H](CO)[C@@H](O)[C@H](O)[C@H]7O)[C@H]6O)C(C)(C)C5CC[C@]43C)[C@@H]2C1 (some centres undefined)
inactive: Potency [1] | activity change, negative = viability loss [2] 3.49% [at 9.23 µM] | activity change, negative = cell killing [3] 2.79% [at 9.23 µM]
